Measurements from PubChem BioAssay (NCATS).
Inconclusive results are not listed. Unmarked numbers belong to inactive results. Activity calls are given as the source filed them. The call rests on the fitted dose curve; in most records, active means well fitted cell-killing curve with a large enough effect; inconclusive means small, poorly fitted or top-dose-only effect, or effect the other way; inactive means no such curve, though single readings can be large or run the other way.

Assay: Quantitative highthroughput screen to assess conditional lethalithy of SEM cells grown in RPMI1640 with dialyzed fetal bovine serum (RPMI+ds) (AID 1963884); further: nearly all actives have a fitted effect of over 35% in size
Details: SEM B-ALL cells, RPMI+dialyzed FBS, CellTiter-Glo viability, 48 h; series mostly up to 45.8 µM; viability: at the top concentration
Description: Assay Provider: Jason Cantor Ph.D.
Department of Biochemistry
University of Wisconsin-Madison, Madison, WI, USA
Chemical screening studies have identified drug sensitivities across hundreds of cancer cell lines but most putative therapeutics fail to translate. Discovery and development of drug candidates in models that more accurately reflect nutrient levels in human blood is a major challenge. Here we performed high-throughput screens in conventional versus Human Plasma-Like Medium (HPLM) to identify compounds that were "missed" when screening using the artificial culture condition. Sets of conditional anticancer compounds spanned phases of clinical development and included non-oncology drugs were assessed. […] We also traced conditional phenotypes for several chemotherapeutics to availability of HPLM-specific metabolites and confirmed others for compounds whose reported targets are encoded by nonessential genes. Our findings establish generalizable strategies for exploiting conditional lethality in HPLM to reveal therapeutic candidates and mechanisms of action in cancer cells.
Described herein are the results of each viability screens against three cell lines: NOMO1 (an acute myeloid leukemia cell line); P12-Ichikawa (a T-cell acute lymphoblastic leukemia); and SEM (a B-cell ALL). Each assay was screened using 3 different cell culture media: homemade human plasma-Like medium with 10% dialyzed fetal bovine serum (HPLM+ds); RPMI1640 with 10% untreated FBS and 5mM glucose (RPMI+s); and RPMI1640 with 10% dialyzed fetal bovine serum and 5 mM glucose (RPMI+ds).
PROTOCOL TABLE (as described by Inglese J, Shamu CE and Guy RK. 2007)
SEQUENCE No. (e.g., 1, 2, 3, etc.); […] (e.g., Cells, Incubation, Reagent, etc.); VALUE and DESCRIPTION.
1; Cells; 5 uL; white, solid bottom 1536-well Greiner assay plate.
2; Compounds; 23 nL; Kalypsis pin tool (Wako USA) equipped with a 1536-well pin head to transfer to the assay plates.
3; Incubation; 48 hours; 37C incubation.
4; Reagent; 3 uL; CellTiter Glo (Promega).
5; Incubation; 5 min, room temperature
6; Detection; Luminescence, Viewlux PerkinElmer.
NOTES (numbers refer to Sequence numbers above)
1. Briefly, 5 ul of cell reagent was dispensed using a Multidrop Combi Dispenser. The NOMO1 and SEM cells were plated at 500 cells/well and the P12-Ichikawa line at 1000 cells/well.
2. After seeding the cells, 23 nL of MIPE 4.1 library compounds (in DMSO) were added to each plate using a Kalypsys 1536 Pintool dispenser. Bortezomib at final concentration of […] and DMSO were added to each plate as positive and negative controls respectively. For each screen, MIPE 4.1 compounds were added over an eleven-point concentration range […] in 3-fold dilutions.
3. Each plate was covered with a stainless steel gasketed lid to prevent evaporation and incubated for 48 hour at 37C, 95% relative humidity, and 5% CO2.
4-5. Three microliter CellTilter-GloTM luminescent substrate mix (Promega) reagent was added to the assay plate and incubated at room temperature for 5 min.
6. The luminescence signal was measured using a ViewLux (PerkinElmer) multiplate reader with a 2 second exposure time per plate. Data for each compound were normalized as percent viability such that measurements for DMSO and the empty well controls in each plate were defined as 100% and 0%, respectively.
Potency means the concentration at half of the fitted maximal effect.

Row | SMILES | Potency | viability [%]
1 | C=CC(=O)Nc1cccc(Nc2nc(NC3CCC(N(C)C)CC3)nc3c2ncn3C(C)C)c1 (stereo not given) | 1.05 µM (active) | 
2 | CCOC(=O)C(C)Oc1cccc2c(=O)n(CC(=O)Nc3ccc4c(c3)OCCO4)ccc12 (stereo not given) |  | 109
3 | CCC(C)(C)c1ccc(CC(C)CN2C[C@@H](C)O[C@@H](C)C2)cc1 (stereo not given in full) |  | 89.4
4 | Cc1ccc(-c2ncn(-c3ccc(Nc4nccc(-c5cccc(N6CCOCC6)c5)n4)cc3)n2)cn1 | 0.148 µM (active) | 
5 | CN1C(C(=O)Nc2ccccn2)=C(O)c2sc(Cl)cc2S1(=O)=O |  | 82.3
6 | CN(C)CCc1c[nH]c2ccc(C[C@H]3COC(=O)N3)cc12 | 9.35 µM (active) | 
7 | O=c1ccn([C@@H]2O[C@H](CO)[C@H](O)[C@H]2O)c(=O)[nH]1 |  | 84.2
8 | CC1(CN2CCC(n3c(=O)[nH]c4ccccc43)CC2)OCc2ccccc2-n2cccc21 (stereo not given) |  | 111
9 | CCC1=C(C)CN(C(=O)NCCc2ccc(S(=O)(=O)NC(=O)NC3CCC(C)CC3)cc2)C1=O (stereo not given) |  | 97.1
10 | CC(C)n1nc(-c2ccc3oc(N)nc3c2)c2c(N)ncnc21 | 0.469 µM (active) | 
11 | CC1(C)CC(=O)c2c(C(F)(F)F)nn(-c3ccc(C(N)=O)c(NC4CCC(O)CC4)c3)c2C1 (stereo not given) | 0.148 µM (active) | 
12 | Cc1cc(Nc2ncc3c(n2)N(C)C(=O)N(c2cc(NC(=O)c4cccc(C(F)(F)F)c4)ccc2C)C3)n(C)n1 | 0.372 µM (active) | 
13 | Cc1cc2c(s1)Nc1ccccc1N=C2N1CCN(C)CC1 |  | 86.8
14 | CN(c1nccc(=O)[nH]1)C1CCN(c2nc3ccccc3n2Cc2ccc(F)cc2)CC1 |  | 89.9
15 | NC[C@H]1O[C@H](O[C@@H]2[C@@H](O)[C@@H](O[C@H]3O[C@H](CO)[C@@H](O)[C@H](N)[C@@H]3O)[C@H](N)C[C@@H]2N)[C@H](O)[C@@H](O)[C@H]1O |  | 89.5
16 | COc1nc(N)nc2c1ncn2[C@@H]1O[C@H](CO)[C@@H](O)[C@@H]1O |  | 79.3
17 | Fc1ccc(Cl)cc1-c1nc(Nc2ccncc2)c2nccnc2n1 |  | 103
18 | OC[C@H]1O[C@@H](OCCc2ccc(O)cc2)[C@H](O)[C@@H](O)[C@H]1O |  | 84.9
19 | CC[C@H](C)n1cc(C)c2c(C(=O)NCc3c(C)cc(C)[nH]c3=O)cc(-c3ccc(N4CCNCC4)nc3)cc21 |  | 94.1
20 | CN[C@@H]1CN(c2ccc3c(=O)c(C(=O)O)cn(-c4nccs4)c3n2)C[C@@H]1OC | 2.04 µM (active) | 

Row | SMILES | Potency | viability [%]
21 | CC(C)(Sc1cc(C(C)(C)C)c(O)c(C(C)(C)C)c1)Sc1cc(C(C)(C)C)c(O)c(C(C)(C)C)c1 |  | 114
22 | COc1cc2c(Nc3ccc(Cl)c(Cl)c3F)ncnc2cc1OCC1C[C@@H]2CN(C)C[C@H]2C1 | 11.8 µM (active) | 
23 | COc1cc2c(cc1OC)C1CC(=O)C(CC(C)C)CN1CC2 (stereo not given) |  | 87.7
24 | CN(C)C1CCN(C(=O)c2ccc(NC(=O)Nc3nc(N4CCOCC4)nc(N4CCOCC4)n3)cc2)CC1 | 0.296 µM (active) | 
25 | Cc1nc(NC(=O)N2CCC[C@@H]2C(N)=O)sc1-c1ccnc(C(C)(C)C(F)(F)F)c1 | 2.96 µM (active) | 
26 | Cc1cc(NC(=O)Nc2ccc(N(C)C)cc2)c2cc(F)cc(F)c2n1 |  | 111
27 | CCCCCCCCCCCCCCCCCCCCCCO |  | 109
28 | O=C(Nc1cccc(Cl)c1)Nc1ncc(CCNc2ncnc3ccsc23)s1 | 0.209 µM (active) | 
29 | COc1ccc(CCN2CCN(CCCc3ccccc3)CC2)cc1OC |  | 85.7
30 | COc1cccc2c1C(=O)c1c(O)c3c(c(O)c1C2=O)C[C@@](O)(C(=O)CO)C[C@@H]3O[C@H]1C[C@H](N)[C@H](OC2CCCCO2)[C@H](C)O1 (stereo not given in full) |  | 103
31 | CNC(=O)c1ccc(Nc2cc(Nc3ccccc3S(=O)(=O)C(C)C)c3cc[nH]c3n2)nc1 | 1.05 µM (active) | 
32 | CCN(CC)CCOc1ccc(Nc2ncc3cc(-c4c(Cl)cccc4Cl)c(=O)n(C)c3n2)cc1 | 2.35 µM (active) | 
33 | CC1(C)CCC(c2ccc(Cl)cc2)=C(CN2CCN(c3ccc(C(=O)NS(=O)(=O)c4ccc(N[C@H](CCN5CCOCC5)CSc5ccccc5)c(S(=O)(=O)C(F)(F)F)c4)cc3)CC2)C1 | 0.0526 µM (active) | 
34 | CN(C)C/C=C/C(=O)Nc1ccc(C(=O)Nc2cccc(Nc3ncc(Cl)c(-c4c[nH]c5ccccc45)n3)c2)cc1 | 0.166 µM (active) | 
35 | CCCCCCCCCCCCCCCC(=O)OC[C@@H](NC(=O)C(Cl)Cl)[C@H](O)c1ccc([N+](=O)[O-])cc1 |  | 98.1
36 | C[C@]12CC[C@@H]3c4ccc(O)cc4CC[C@H]3[C@H]1CC[C@H]2O | 20.9 µM (active) | 
37 | Cc1c(Cn2c(C)nc3c(C(=O)O)cc(N4CCOCC4)cc32)cccc1C(F)(F)F |  | 73.5
38 | Oc1ccc(-c2ccc(-c3cc(Nc4cccc(CNC5CC5)c4)n[nH]3)cc2)c(O)c1 | 7.43 µM (active) | 
39 | Nc1ccn([C@@H]2O[C@H](CO)[C@@H](O)[C@H]2O)c(=O)n1 |  | 1.79
40 | CCCNCC(O)COc1ccccc1C(=O)CCc1ccccc1 (stereo not given) |  | 99
